Lassa entry inh: blocks Lassa virus binding to or entry into cells | Potency, µM (top dose mostly 37.9 µM), for inactives: at the highest dose activity change, negative = inhibition, most hits filed as inhibitors | Lassa virus pseudotype entry inhibition, cell reporter | AID 540256 | 300,000 compounds, 1.2% hits; calls by dose curve; tested in HEK293 cells; note: nearly all actives have a fitted effect of over 50% in size
MARV entry inh: Marburg virus entry inhibition. 300,000 compounds, 1.8% hits. Marburg virus pseudotyped entry inhibition, cell reporter. AID 540276. Potency, µM (top dose mostly 37.8 µM), without a hit: at the highest dose activity change, negative = inhibition, usual class: inhibitors; calls by dose curve; tested in HEK293 cells
Vaccinia Venus: inhibitors of vaccinia virus (Venus reporter) | 330,000 compounds, 0.46% hits | Vaccinia virus Venus reporter expression, fluorescence | Potency, µM (doses to about 36.5 µM), inactives show at the top dose activity change, negative = inhibition, actives largely listed as inhibitors; calls by dose curve; tested in A549 cells; note: nearly all actives have a fitted effect of over 30% in size
FMDV antiviral: foot and mouth disease virus antiviral activity; FMDV antiviral cell-based qHTS; Potency, µM (series often up to 57.9 µM), inactives show at the top dose activity change, negative = inhibition, actives largely listed as inhibitors; 410,000 compounds, 1.2% hits; calls by dose curve; tested in HEK293T cells; note: read-out not given here; nearly all actives have a fitted effect of over 45% in size
Vaccinia mCherry: inhibitors of vaccinia virus infection (mCherry reporter signal). Vaccinia virus mCherry reporter infection, fluorescence. Potency, µM (titrated, usually from 36.5 µM), for inactives: top-dose activity change, negative = inhibition, hits mostly inhibitors. 310,000 compounds, 0.63% hits. AID 720579; calls by dose curve; tested in A549 cells; note: nearly all actives have a fitted effect of over 35% in size
Starred values were filed as active, the others as inactive; i = inactive; ? = inconclusive; / = no result given; [ ] = dose if it differs, or a comment. An excerpt weighted towards active compounds, which were near 3.2% of everything screened. % is set by controls: 0 for no effect and ±100 for the full control effect; potency is the fitted concentration of half-maximal effect.

SMILES	Lassa entry inh	MARV entry inh	Vaccinia Venus	FMDV antiviral	Vaccinia mCherry
Cc1ccc(C23CC4CC(CC(NC(=O)NCCN(C)C)(C4)C2)C3)cc1	?	?	?	-25.8%	-20.6%
Cc1ccc(-n2nc3c(N4CCC(C(=O)NCCc5ccccc5C)CC4)nnc(C)c3c2C)cc1	-18.9%[46.1 µM]	/	12.6µM*	?	10µM*
COc1ccc(Cl)cc1NC(=S)NC1CCCC1	/	/	/	19.5%	/
CN(N=O)c1ccc2c(c1)Cc1ccccc1-2	/	/	-9.6%	/	-0.7%
CCOc1cc(CNc2ccc3c(c2)OCCO3)cc(Br)c1OCC(N)=O	-19.0%	-22.2%	?	/	-20.4%
COc1cccc(/C=N/Nc2nc3ccccc3n3cnnc23)c1O	?	8.91µM*	?	4.6%	4.47µM*
COc1ccc(OC)c(-c2nc3c(C#N)c[nH]n3c2NC2CCCCC2)c1	-16.7%[46.1 µM]	?	?	-17.2%	?
O=C(c1ccc(F)c(F)c1)N1CCOc2ccc(CN3CCN(CCO)CC3)cc2C1	/	/	0.0%	-2.2%	i
COc1ccc(C(=O)O/N=C(\N)c2ccccc2Cl)cc1OC	4.47µM*	11.2µM*	-14.0%	19.5%	i
O=C(CN1C(=O)C2(SCC(=O)N2c2cccc(Cl)c2)c2ccccc21)NC1CCCCC1 (stereo not given)	-5.2%[46.1 µM]	/	-4.9%	0.0%	-9.1%
CCCCCCn1c(=O)n2n(c1=O)C[C@]1(OC(=O)NCC3CCCCC3)CN(S(=O)(=O)c3ccc(C)cc3)C[C@]1(O)C2	/	/	10µM*	?	?
CN(Cc1nc(Cc2ccccc2F)no1)Cc1cccc2ncccc12	?	3.3%[46.1 µM]	-6.5%	15.8µM*	-4.5%
O=C1COc2ccc(-c3csc(=Nc4ccc(OC(F)F)cc4)n3CC3CCCO3)cc2N1 (stereo not given)	?	-14.8%	/	22.4µM*	/
c1ccc(N2CCN(c3c4c(nc5ncnn35)CCC4)CC2)cc1	-5.9%	?	/	?	/
COc1cc(/C=C/c2ccc3cccc(O)c3n2)ccc1O	/	/	?	-23.4%	?
O=[N+]([O-])c1cc(/C=N/NC(=S)Nc2ccccc2Cl)ccc1Cl	?	8.91µM*	?	-17.8%	?
Cc1occc1C(=O)Nc1cccc(-c2nc(CNC(=O)c3cccc(C#CC(C)(C)O)c3)c(C)o2)c1	/	/	?	20µM*	?
COc1cccc(/C=N/NC(=O)C(=O)N2CCCCCC2)c1O	?	?	-26.8%	38.1%	12.6µM*
CC(C)(C)n1nnnc1C(c1ccccc1)N1CCN(C/C=C/c2ccccc2)CC1 (stereo not given)	/	/	-5.1%	-5.7%	i
COc1cc(C2NC(=O)NC(C)=C2C(=O)OCC2CCCCC2)ccc1O (stereo not given)	/	/	/	-8.3%	/
COc1cc(C(=O)NCC(c2ccc(N(C)C)cc2)N2CCc3ccccc32)cc(OC)c1OC (stereo not given)	-12.6%[46.1 µM]	/	-5.2%	-23.6%	-4.5%
CC(C)(C)C(=O)N1CCN(c2ccc(NC(=O)c3ccc([N+](=O)[O-])o3)cc2)CC1	?	?	?	-8.4%	11.2µM*
CNc1c2cccc(C)c2nc2c(C(=O)NCCN(C)C)cccc12	?	?	2.24µM*	?	2.24µM*
CCN(c1ccccc1)S(=O)(=O)c1cccc(C(=O)OCC(=O)c2c(N)n(C)c(=O)n(C)c2=O)c1	/	/	/	-27.8%	/
C=CCCC(=O)N1C[C@@H](CO)[C@@H](NC)C[C@H]1c1ccccc1Br	/	/	-2.4%	-3.8%	8.8%
SMILES	Lassa entry inh	MARV entry inh	Vaccinia Venus	FMDV antiviral	Vaccinia mCherry
c1ccc(OCCSc2nnc3sc4ccccc4n23)cc1	10.3µM*	2.06µM*	-5.2%	/	i
Cc1ccccc1C(=O)N1[C@@H](C(C)C)COc2cc(Br)ccc2S1(=O)=O	/	9.95µM*	-9.6%	39.8µM*	-15.4%
CC1=C(C(=O)OCc2ccc3c(c2)OCO3)C(c2ccc(Cl)cc2)NC(=O)N1 (stereo not given)	?	2.06µM*	?	/	?
O=C(Nc1ccc(N2CCN(C(=O)c3ccc(Cl)cc3)CC2)cc1)c1ccc2c(c1)OCCO2	?	?	?	11.2µM*	?
NCCCC[C@@H](C(=O)NCCCCCCCCCCC(=O)N1CCNCC1)n1cc(CCO)nn1	/	/	-12.8%	-8.5%	i
CN(C)c1c([N+](=O)[O-])ncn1C	8.1%	8.4%	15.3%	-14.9%	/
COC1(OC)C(/C=C/c2ccc(C)cc2)C(C#N)(C#N)C1(OC)OC (stereo not given)	?	?	28.2µM*	22.4µM*	14.1µM*
CCOc1cc(/C=C2\COc3ccccc3C2=O)ccc1OCC(=O)N(C)C	?	?	-26.9%	28.2µM*	-4.4%
CCOC(=O)c1c(C)oc2nc(C)nc(N3CCN(c4ccccc4)CC3)c12	-11.7%[46.1 µM]	/	-27.5%	28.2µM*	-24.7%
CCNC(=O)COc1ccc(/C=C2\COc3ccccc3C2=O)cc1OC	14.6µM*	?	-23.1%	28.2µM*	-7.2%
COc1ccc2[nH]c(=O)c(CN(Cc3cccs3)C(=S)Nc3cccc(C)c3)cc2c1	?	4.47µM*	-11.8%	-30.0%	-14.6%
CCn1c(-c2ccccc2F)nc2cc(NC(C)=O)cc(C(=O)N(C)Cc3ccccn3)c21	/	/	-24.5%	-12.2%	i
Cc1ccc(Oc2nc3c(c(=O)n(Cc4ccccc4Cl)c(=O)n3C)n2C)cc1C	16.6%[46.1 µM]	-0.3%[46.1 µM]	?	-15.3%	?
COc1ccc(OC)c([C@@H]2C(C#N)=C(N)Oc3cc(C)[nH]c(=O)c32)c1	/	7.6%	/	/	/
COc1cc(C(=O)N(Cc2cc3ccc(C)cc3nc2N(C)C)C2CC2)cc(OC)c1OC	/	/	3.1%	8.6%	-7.6%
CC1=C(C(=O)c2ccccc2)C(c2ccc(OC(F)F)cc2)NC(=S)N1 (stereo not given)	?	3.98µM*	?	?	-11.9%
Nc1nc(-c2ccc(NC(=O)c3ccco3)cc2)cs1	?	5.01µM*	?	-60.3%	?
Cc1oc2c(c1C(=O)c1ccc(Cl)cc1)C(=O)C(=O)c1ccccc1-2	-26.9%	-22.1%	0.0%	?	-4.7%
O=C(Nc1ccc2c(c1)N(C1CCCC1)C(=O)c1ccccc1S2)c1ccccc1	2.82µM*	/	-4.8%	0.0%	-8.5%
C=C(CO[C@@H]1C=C[C@@H](c2ccccc2)O[C@@H]1CO)c1ccccc1	/	-2.0%[14.2 µM]	/	/	/
CCOC(=O)c1[nH]c2c(c1C)C(=O)CC(c1ccc(OC)c(OC)c1)C2 (stereo not given)	-6.2%	-20.3%	-26.5%	-9.9%	/
CCOC(=O)C1(Cc2ccccc2C(F)(F)F)CCN(C2CCCC2)CC1	?	7.94µM*	-20.0%	-12.6%	-17.9%
COC(=O)CC=C[C@H](C)[C@@H](NC(=O)C(F)(F)F)c1ccccc1Br	/	-21.4%[14.2 µM]	/	/	/

Bioassay records from PubChem.
